Bioassay records: PubChem, National Center for Advancing Translational Sciences (NCATS)
Sm TGR block: inhibitors of Schistosoma mansoni thioredoxin glutathione reductase | purified TGR, DTNB reduction, TNB absorbance 405 nm | Potency, µM (titrated, usually from 114 µM), for the others: top-dose activity change, negative = inhibition, most hits filed as inhibitors | 360,000 tested, 3% active | AID 485364; note: nearly all actives have a fitted effect of over 60% in size
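Kinetic colorimetric format: TGR-catalysed, NADPH-driven DTNB reduction monitored via TNB absorbance. Enzyme dispensed at 20 nM; compound exposure 15 min at room temperature before reaction start.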
AmpC no deterg: AmpC beta-lactamase inhibition without detergent; P00811; AmpC nitrocefin hydrolysis, absorbance 480 nm, 0.0001% Triton; Potency, µM (highest dose often 57.1 µM), without a hit: top-dose activity change, negative = inhibition, most hits filed as inhibitors; 330,000 tested, 0.52% active; AID 485341;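 note: plate controls were no compound for no effect and no enzyme for full effect; nearly all actives have a fitted effect of over 20% in size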
Target sequence (P00811 whole entry, looked up): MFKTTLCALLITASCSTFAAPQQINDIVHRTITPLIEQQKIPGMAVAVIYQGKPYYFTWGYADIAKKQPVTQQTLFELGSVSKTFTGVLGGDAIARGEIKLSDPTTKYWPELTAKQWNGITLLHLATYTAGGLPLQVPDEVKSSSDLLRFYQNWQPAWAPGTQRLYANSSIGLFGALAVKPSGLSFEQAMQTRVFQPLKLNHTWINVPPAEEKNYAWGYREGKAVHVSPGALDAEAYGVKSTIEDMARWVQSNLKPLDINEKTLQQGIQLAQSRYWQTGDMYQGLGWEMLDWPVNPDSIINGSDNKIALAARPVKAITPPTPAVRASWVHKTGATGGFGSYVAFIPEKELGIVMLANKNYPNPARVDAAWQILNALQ
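20 mM phosphate pH 7.0 + 0.01% (detergent screen) or 0.0001% Triton X-100; 5.3 nM AmpC reagent; cpd preinc 15 min RT; nitrocefin (800 uM stock) to start; A480 q20 s × 4 min; Activity was normalised to no-enzyme and no-compound control wells.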
AmpC detergent: AmpC beta-lactamase inhibition with detergent present | AmpC hydrolysis of nitrocefin, absorbance 480 nm, 0.01% Triton | Potency, µM (titrated, usually from 114 µM), without a hit: top-dose activity change, negative = inhibition, hits mostly inhibitors | P00811 | 370,000 tested, 0.041% active;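 note: 0% = no-compound wells and -100% = no-enzyme wells; nearly all actives have a fitted effect of over 25% in size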
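20 mM phosphate pH 7.0 + 0.01% (detergent screen) or 0.0001% Triton X-100; 5.3 nM AmpC reagent; cpd preinc 15 min RT; nitrocefin (800 uM stock) to start; A480 q20 s × 4 min; Activity was normalised to no-enzyme and no-compound control wells.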
An asterisk follows results filed as active; ? = inconclusive; nt = not tested or not shown; [ ] = dose if it differs, or a comment. Compounds with a hit are over-represented: about 3.3% of the library has one in this group of screens. Calls come from the whole dose curve; as a rule, active = well fitted curve in the direction sought with a large enough effect; inconclusive = small, poorly fitted or top-dose-only effect, or another doubt; inactive = no such curve, though single readings can be large; an effect the other way counts as inactive or inconclusive. Unless noted, % is set by controls: 0 for no effect and ±100 for the full control effect; potency is the fitted concentration of half-maximal effect.

SMILES	Sm TGR block	AmpC no deterg	AmpC detergent
O=C(NCc1ccc(Cl)cc1)C(=O)NCC(c1cccnc1)N1CCN(c2ccccc2)CC1 (configuration not stated)	-1.3%	nt	0.3%
CC(/C=C/c1ccco1)=N/NC(=O)c1ccc(C)nc1	44.7µM*	-16.2%	7.1%
COC(=O)c1ccc(NC(=O)c2c(Br)cnn2C)cc1	14.1µM*	-39.9%	-6.8%
Cn1nnc(NC(=O)c2ccco2)n1	25.0%	-7.6%	5.4%
Cc1cccc(N2C(=O)CC(Sc3nnc(C)s3)C2=O)c1 (configuration not stated)	3.55µM*	-28.2%	-3.6%
Cc1cccc(CSc2ncc(Cl)c(C(=O)Nc3sc4c(c3C#N)CCCC4)n2)c1	3.6%	nt	15.0%
CCOC(=O)CNS(=O)(=O)c1c(C)noc1C	25.1µM*	1.1%	?
CN(C)S(=O)(=O)c1cccc(C(=O)NCc2ccco2)c1	44.7µM*	-10.4%	-9.5%
COc1cccc(C2CC(=O)Nc3cc4c(cc32)OCCO4)c1OC (configuration not stated)	0.2%	nt	-0.7%
CC(=O)c1sc(NC(=O)CN2C(=O)NC3(CCCC3)C2=O)nc1-c1ccccc1	-0.5%	-21.4%	0.7%
Cc1ccc(-c2noc(CNC(=O)c3ccc(Br)o3)n2)cc1	-1.5%	nt	8.9%
CC1(C(=O)N/N=C/c2ccc([N+](=O)[O-])o2)CC1(Br)Br (configuration not stated)	?	-4.2%	-6.5%
CCOC(=O)N1CCN(C(=O)C2CCN(Cc3cccc(OCc4ccccc4)c3)CC2)CC1	0.5%	205.5%	-7.4%
O=C1NC(=Nc2cccc(O)c2)S/C1=C\c1cccnc1	8.91µM*	-20.8%	-0.7%
Cc1ccc(-c2ccc(/C=C3\SC(N4CCOCC4)=NC3=O)o2)cc1	?	129.1%	-2.8%
CC(C)(C)c1ccc(C(=O)N2CCC(c3nc4ccccc4o3)CC2)cc1	1.0%	nt	2.2%
CCOc1ccccc1NC(=O)N1c2ccccc2Sc2ccccc21	8.8%	nt	2.8%
CCNc1nc(OC)nc(Oc2ccc(=O)[nH]n2)n1	-3.9%	nt	-1.0%
O=C(COC(=O)c1ccc2c(c1)OCO2)Nc1ccccc1	4.0%	-29.1%	2.5%
O=C(O)CCc1cc(I)c(Oc2ccc(O)c(I)c2)c(I)c1	?	-38.0%	-3.5%
O=C1NC(=O)C(=Cc2coc3ccc(O)cc3c2=O)C(=O)N1	?	-24.1%	4.9%
Cc1cc(C)cc(C(=O)NCC(c2ccc(N(C)C)cc2)N2CCCC2)c1 (configuration not stated)	-5.8%	nt	-1.6%
O=C(NC1CC1)c1ccc(CSCc2cccc(F)c2)o1	35.5µM*	-15.1%	-13.2%
Cc1ccc2cc(C(c3nnnn3Cc3ccccc3)N3CCc4ccccc43)c(=O)[nH]c2c1 (configuration not stated)	3.5%	-45.6%	-2.1%
CSc1ncc(C(=O)Nc2cc(Cl)ccc2C)c(-c2ccccc2)n1	-3.7%	nt	0.9%
SMILES	Sm TGR block	AmpC no deterg	AmpC detergent
COc1ccc(C(C)=O)cc1COC(=O)c1cc2ccccc2cc1O	-29.8%	-1.9%	?
COc1cc(-c2noc(-c3ccc(N(C)C)c([N+](=O)[O-])c3)n2)cc(OC)c1OC	-9.3%	nt	0.4%
CN(C)CCC(=O)c1ccc2c(c1)OCO2	0.631µM*	-8.4%	-1.5%
O=C(NCc1ccco1)c1ccc2c(c1)C(=O)c1ccccc1-2	12.6µM*	-16.1%	-0.2%
CC(C)NC(=O)CCC(=O)N1Cc2ccccc2Oc2ncccc21	2.7%	nt	18.2%
COCCNC(=S)NC(=O)c1ccc(C(C)(C)C)cc1	39.8µM*	-11.9%	-0.9%
COc1ccc(-n2ccnc(NCCc3ccc(S(N)(=O)=O)cc3)c2=O)cc1	-1.7%	nt	-4.9%
C=CCN1C(=O)S/C(=C/c2ccc(Sc3nc4ccccc4[nH]3)o2)C1=O	-1.0%	-32.5%	-8.8%
O=C1Nc2ccccc2N=C(c2ccccc2)C1Br (configuration not stated)	39.8µM*	-28.8%	-3.9%
Cc1cccc(S(=O)(=O)N2CCn3cccc3C2C)c1 (configuration not stated)	44.7µM*	-32.6%	2.3%
COc1ccc(CCN2CNc3c(c(=O)n(C)c(=O)n3C)C2)cc1	89.1µM*	-11.1%	-19.0%
COCCNC(=O)c1nn(-c2ccc(C)cc2)c(=O)n(C)c1=O	3.4%	nt	-9.9%
CCn1c(SCC(=O)NCc2ccc(F)cc2)nc2c(c1=O)SC(C)C2 (configuration not stated)	-10.1%	-13.4%	-7.7%
Cc1ccc(C2/C(=C(/O)c3cnn(-c4ccccc4)c3C)C(=O)C(=O)N2CCCN2CCOCC2)o1 (configuration not stated)	10µM*	34.3%	-7.9%
COc1cnn(-c2ccc(F)cc2)c(=O)c1Br	2.2%	11.7%	0.5%
COc1ccc(C2=NN(C(=O)CSc3ncccn3)C(c3ccc(OC)cc3)C2)cc1 (configuration not stated)	-6.0%	72.5%	-2.0%
Cc1ccc(C2c3[nH]c4ccccc4c3CCN2C(=O)CCc2ccccc2)cc1 (configuration not stated)	0.4%	nt	-0.8%
CC(=O)c1sc(NC(=O)CCNC(=O)c2ccco2)nc1-c1ccccc1	-2.1%	26.4%	-12.3%
CC(C)OC(=O)c1ccc(Cn2nnc3sc4c(c3c2=O)CCCC4)cc1	10.5%	nt	25.6%
COc1ccc(CCNC(=O)C(C)n2nc(C)c3sc4ccccc4c3c2=O)c(OC)c1 (configuration not stated)	?	nt	6.2%
CN(C)C(=S)Nc1ccc(N2CCOCC2)cc1	-2.5%	2.3%	-4.2%
CN1CCN(C(=O)Cn2c(-c3cccs3)cc3cc(Cl)ccc32)CC1	-12.7%	nt	-0.1%
Cc1ccc(/C=C/C(=O)Nc2ccc(N(C)C)cc2)o1	-21.2%	-29.1%	-3.3%
COc1ccc(CCNCc2ccccc2)cc1	?	-19.6%	-6.8%
Cc1ccc(NC(=O)N2CCN(C(=O)c3nsc4ccccc34)CC2)cc1C	-1.6%	nt	-1.1%
SMILES	Sm TGR block	AmpC no deterg	AmpC detergent
COc1ccc(C(=O)Nc2cc(C(=O)c3ccccc3)c(C)oc2=O)cc1	6.31µM*	-49.8%	-0.5%
O=C(CCNc1ccccc1)c1ccc2c(c1)OCO2	2.24µM*	-31.5%	3.7%
Cc1cc(Oc2ccc(N)cn2)cc(C)c1Cl	39.8µM*	-6.6%	8.1%
O=C(NCc1ccc(F)cc1)c1c(O)nc2ccccn2c1=O	6.9%	nt	16.6%
COc1ccc(-c2cc(-c3ccco3)[nH]c(=O)c2C#N)cc1OC	3.98µM*	-53.9%	-0.9%
Cc1ccc(CNC(=O)C2CC(c3cccc([N+](=O)[O-])c3)=NO2)o1 (configuration not stated)	31.6µM*	-19.4%	-0.3%
COc1ccc2ccccc2c1C1CC(=O)N2CN(Cc3ccco3)CSC2=C1C#N (configuration not stated)	5.62µM*	-31.8%	-12.9%
Fc1ccc(Nc2ncnc3c2nc2n3CCCCC2)c(F)c1	-4.2%	nt	3.0%
